The whole screen tested about 5,500 compounds, of which about 2,000 (36%) were called active. About 18% were inconclusive and are not listed. No stated cut-off is given here; in the data, active means normalized growth mostly below about 0.91 (no sharp cut-off); inconclusive means no clear call, values can overlap the other calls; inactive means mostly above about 0.92. The list shows a part of the results.
Test: chemical genetic growth profiling, strain panel (AID 1159580);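 further: tested at 20 µM; growth read once vehicle control cultures reached saturation at 30 °C; 1 = growth at the plate median or of vehicle wells; lower values mean less growth of the strain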
Conditions: growth OD

Measured: normalized growth

CC(C)(Oc1ccc(Cl)cc1)C(=O)O
inactive: S. cerevisiae deletion strains, locus YJR075W, strain HOC1, hits give low values 0.992 | S. cerevisiae deletion strains, locus YKL009W, strain mrt4, hits give low values 0.983 | S. cerevisiae deletion strains, locus YKL068W, hits give low values 0.967 | S. cerevisiae deletion strains, locus YKL085W, strain MDH1 (second series), hits give low values 0.981 | S. cerevisiae deletion strains, locus YKL085W, strain MDH1, hits give low values 0.981 | S. cerevisiae deletion strains, locus YKL160W, strain elf1, hits give low values 1.02 | S. cerevisiae deletion strains, locus YKL190W, strain CNB1, hits give low values 0.996 | S. cerevisiae deletion strains, locus YKR001C, strain vps1, hits give low values 0.973 | S. cerevisiae deletion strains, locus YKR026C, strain gcn3, hits give low values 1 | S. cerevisiae deletion strains, locus YKR091W, strain srl3, hits give low values 0.999 | S. cerevisiae deletion strains, locus YLL001W, strain dnm1, hits give low values 1 | S. cerevisiae deletion strains, locus YLL026W, hits give low values 1.01 | S. cerevisiae deletion strains, locus YLL041C, strain sdh2, hits give low values 0.996 | S. cerevisiae deletion strains, locus YLR027C, strain aat2, hits give low values 1.01 | S. cerevisiae deletion strains, locus YLR039C, strain RIC1, hits give low values 0.967 | S. cerevisiae deletion strains, locus YLR058C, strain SHM2, hits give low values 0.994 | S. cerevisiae deletion strains, locus YLR102C, strain apc9, hits give low values 0.987 | S. cerevisiae deletion strains, locus YLR221C, strain rsa3, hits give low values 0.981 | S. cerevisiae deletion strains, locus YLR258W, strain gsy2, hits give low values 1.03 | S. cerevisiae deletion strains, locus YLR262C, strain YPT6 (second series), hits give low values 1 | S. cerevisiae deletion strains, locus YLR262C, strain YPT6, hits give low values 0.948 | S. cerevisiae deletion strains, locus YLR268W, strain sec22, hits give low values 0.927 | S. cerevisiae deletion strains, locus YLR320W, strain mms22, hits give low values 0.98 | S. cerevisiae deletion strains, locus YLR330W, strain CHS5, hits give low values 0.985 | S. cerevisiae deletion strains, locus YLR342W, strain FKS1 (second series), hits give low values 1.06 | S. cerevisiae deletion strains, locus YLR342W, strain FKS1, hits give low values 1.03 | S. cerevisiae deletion strains, locus YLR357W, strain rsc2, hits give low values 1.03 | S. cerevisiae deletion strains, locus YLR370C, strain arc18, hits give low values 1.02 | S. cerevisiae deletion strains, locus YLR371W, strain rom2, hits give low values 0.98 | S. cerevisiae deletion strains, locus YLR384C, strain iki3, hits give low values 0.991 | S. cerevisiae deletion strains, locus YLR418C, strain cdc73, hits give low values 1 | S. cerevisiae deletion strains, locus YML016C, strain PPZ1, hits give low values 0.995 | S. cerevisiae deletion strains, locus YML032C, strain rad52, hits give low values 0.958 | S. cerevisiae deletion strains, locus YML120C, strain ndi1, hits give low values 0.983 | S. cerevisiae deletion strains, locus YML124C, strain tub3, hits give low values 0.99 | S. cerevisiae deletion strains, locus YMR058W, strain fet3, hits give low values 1.01 | S. cerevisiae deletion strains, locus YMR078C, strain ctf18, hits give low values 0.978 | S. cerevisiae deletion strains, locus YMR125W, strain sto1, hits give low values 1.05 | S. cerevisiae deletion strains, locus YMR129W, hits give low values 1.02 | S. cerevisiae deletion strains, locus YMR205C, strain PFK2, hits give low values 0.991 | S. cerevisiae deletion strains, locus YMR223W, strain ubp8, hits give low values 1.03 | S. cerevisiae deletion strains, locus YMR231W, strain pep5, hits give low values 0.999 | S. cerevisiae deletion strains, locus YMR263W, strain SAP30, hits give low values 0.985 | S. cerevisiae deletion strains, locus YMR307W, strain GAS1, hits give low values 1.09 | S. cerevisiae deletion strains, locus YNL067W, strain RPL9B, hits give low values 0.977 | S. cerevisiae deletion strains, locus YNL071W, strain lat1, hits give low values 1.02 | S. cerevisiae deletion strains, locus YNL128W, strain TEP1, hits give low values 0.996 | S. cerevisiae deletion strains, locus YNL153C, strain GIM3, hits give low values 0.979 | S. cerevisiae deletion strains, locus YNL209W, strain ssb2, hits give low values 1.02 | S. cerevisiae deletion strains, locus YNL233W, strain BNI4, hits give low values 0.994 | S. cerevisiae deletion strains, locus YNL248C, strain rpa49, hits give low values 1.05 | S. cerevisiae deletion strains, locus YNL250W, strain rad50, hits give low values 0.985 | S. cerevisiae deletion strains, locus YNL271C, strain bni1, hits give low values 0.983 | S. cerevisiae deletion strains, locus YNL298W, strain CLA4, hits give low values 0.963 | S. cerevisiae deletion strains, locus YNL307C, strain MCK1, hits give low values 0.976 | S. cerevisiae deletion strains, locus YNL322C, strain KRE1 (second series), hits give low values 0.996 | S. cerevisiae deletion strains, locus YNL322C, strain KRE1, hits give low values 0.995 | S. cerevisiae deletion strains, locus YNR049C, strain mso1, hits give low values 1.01 | S. cerevisiae deletion strains, locus YNR052C, strain pop2, hits give low values 0.98 | S. cerevisiae deletion strains, locus YOL006C, strain TOP1, hits give low values 0.941 | S. cerevisiae deletion strains, locus YOL012C, strain htz1 0.835 | S. cerevisiae deletion strains, locus YOL147C, strain pex11, hits give low values 0.987 | S. cerevisiae deletion strains, locus YOR001W, strain rrp6, hits give low values 0.962 | S. cerevisiae deletion strains, locus YOR061W, strain CKA2, hits give low values 0.995 | S. cerevisiae deletion strains, locus YOR069W, strain VPS5, hits give low values 0.991 | S. cerevisiae deletion strains, locus YOR070C, strain gyp1, hits give low values 1.01 | S. cerevisiae deletion strains, locus YOR080W, strain dia2, hits give low values 1.01 | S. cerevisiae deletion strains, locus YOR083W, strain WHI5, hits give low values 0.985 | S. cerevisiae deletion strains, locus YOR106W, strain vam3, hits give low values 1.04 | S. cerevisiae deletion strains, locus YOR136W, strain idh2, hits give low values 0.989 | S. cerevisiae deletion strains, locus YOR144C, strain elg1, hits give low values 0.982 | S. cerevisiae deletion strains, locus YOR184W, strain ser1, hits give low values 0.964 | S. cerevisiae deletion strains, locus YOR265W, strain rbl2, hits give low values 1.01 | S. cerevisiae deletion strains, locus YOR270C, strain vph1, hits give low values 1.09 | S. cerevisiae deletion strains, locus YOR290C, strain snf2, hits give low values 1.03 | S. cerevisiae deletion strains, locus YOR316C, strain cot1, hits give low values 0.962 | S. cerevisiae deletion strains, locus YPL051W, strain arl3, hits give low values 1.04 | S. cerevisiae deletion strains, locus YPL055C, strain LGE1, hits give low values 0.996 | S. cerevisiae deletion strains, locus YPL078C, strain atp4, hits give low values 1.05 | S. cerevisiae deletion strains, locus YPL106C, strain sse1, hits give low values 1.06 | S. cerevisiae deletion strains, locus YPL240C, strain hsp82, hits give low values 1 | S. cerevisiae deletion strains, locus YPL241C, strain CIN2, hits give low values 0.994 | S. cerevisiae deletion strains, locus YPR119W, strain clb2, hits give low values 0.971 | S. cerevisiae deletion strains, locus YPR141C, strain kar3, hits give low values 0.982 | S. cerevisiae deletion strains, locus YPR163C, strain tif3, hits give low values 0.975 | S. cerevisiae deletion strains, locus YPR167C, strain met16, hits give low values 0.966 | S. cerevisiae deletion strains, strain wtn01, hits give low values 0.955 | S. cerevisiae strains, strain wild type, hits give low values 0.995

Source: PubChem BioAssay AID1159580 (chemical genetic matrix, 2015)
